According to PubChem BioAssay (Tox21):
Records with an inconclusive call do not appear. The source made the active and inactive calls. Unless noted, calls come from the whole dose curve; as a rule, active = well fitted curve in the direction sought with a large enough effect in the repeat runs; inconclusive = weak or mixed curves; inactive = no such curve, though single readings can be large; an effect the other way counts as inactive or inconclusive.

Columns and labels:
[1] = qHTS RealTime-Glo MT Cell Viability Assay in HEK293 cells - 0 hour (AID 1224880); conditions: RealTime-Glo luminescence; series mostly up to 76.8 µM; note: top concentration of the series differs between compounds; nearly all actives have a fitted effect of over 45% in size
Method in brief: (§1)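 Cells were seeded together with NanoLuc luciferase and a prosubstrate that viable cells reduce to a luciferase substrate. After a 5 h incubation at 37 C/5% CO2, compounds were added and luminescence was measured repeatedly during 40 h of treatment.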

[2] = A CellTox Green Cytotoxicity Assay to monitor cytotoxicity in HepG2 cells - 0 hour (AID 1224882); conditions: CellTox Green fluorescence; series mostly up to 76.8 µM; note: nearly all actives have a fitted effect of over 35% in size
Method in brief: (§2)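 Read-out is fluorescence of a cyanine dye excluded from live cells that stains DNA of dead HepG2 cells, with signal proportional to cytotoxicity. Plates were read at 0, 8, 16, 24, 32 and 40 h after compound addition.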

[3] = A CellTox Green Cytotoxicity Assay to monitor cytotoxicity in HepG2 cells - 32 hour (AID 1224883); conditions: CellTox Green fluorescence; series mostly up to 76.8 µM; note: nearly all actives have a fitted effect of over 50% in size
Method in brief: as §2

[4] = A CellTox Green Cytotoxicity Assay to monitor cytotoxicity in HEK293 cells - 8 hour (AID 1224884); conditions: CellTox Green fluorescence; series mostly up to 76.8 µM; note: nearly all actives have a fitted effect of over 35% in size
Method in brief: (§3)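 Nonlytic real-time cytotoxicity: HEK293 + CellTox Green reagent plated, 5 h preincubation, pintool compound addition (23 nL in DMSO), 37 C for 40 h, fluorescence measured at successive time points.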

[5] = qHTS RealTime-Glo MT Cell Viability Assay in HepG2 cells - 16 hour (AID 1224885); conditions: RealTime-Glo luminescence; series mostly up to 76.8 µM; note: nearly all actives have a fitted effect of over 50% in size
Method in brief: (§4)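 Tox21 10K library screened in qHTS format on HepG2 cells carrying RealTime-Glo reagents. Compounds were added after a 5 h preincubation, and the luminescent signal from continuous culture was measured repeatedly during 40 h treatment.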

[6] = qHTS RealTime-Glo MT Cell Viability Assay in HEK293 cells - 24 hour (AID 1224886); conditions: RealTime-Glo luminescence; series mostly up to 76.8 µM; note: top concentration of the series differs between compounds; nearly all actives have a fitted effect of over 50% in size
Method in brief: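 Luminescence generated by NanoLuc from substrate produced by living HEK293 cells served as the viability signal. Each value reflects the reading at its stated time point during continuous 40 h compound exposure at 37 C.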

[7] = qHTS RealTime-Glo MT Cell Viability Assay in HEK293 cells - 8 hour (AID 1224887); conditions: RealTime-Glo luminescence; series mostly up to 76.8 µM; note: top concentration of the series differs between compounds; nearly all actives have a fitted effect of over 50% in size
Method in brief: as §1

[8] = qHTS RealTime-Glo MT Cell Viability Assay in HepG2 cells - 0 hour (AID 1224889); conditions: RealTime-Glo luminescence; series mostly up to 76.8 µM; note: nearly all actives have a fitted effect of over 50% in size
Method in brief: as §4

[9] = qHTS assay to identify small molecule antagonists of the estrogen receptor alpha (ER-alpha) signaling pathway using the BG1 cell line in the presence of 0.1 nM 17-beta-estradiol - cell viability counter screen (AID 1259241); conditions: VM7Luc4E2 (BG1) viability, CellTiter-Fluor protease, 22 h, 0.1 nM estradiol agonist added; series mostly up to 92.4 µM; note: nearly all actives have a fitted effect of over 40% in size
Method in brief: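 VM7Luc4E2, 4,000 cells/well, phenol red-free medium + 10% charcoal-stripped FBS; 24 hr plating; cpd + 0.1 nM E2 final, 22 hr 37C/5% CO2; CellTiter-Fluor 30 min, fluorescence.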

[10] = qHTS assay to identify small molecule antagonists of the androgen receptor (AR) signaling pathway using the MDA cell line in the presence of 0.5 nM R1881 - cell viability counter screen (AID 1259242); conditions: MDA-kb2 viability, CellTiter-Fluor protease fluorescence, 16 h; series mostly up to 92.4 µM; note: nearly all actives have a fitted effect of over 45% in size
Method in brief: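 Counter screen for cytotoxicity run in the same wells as the AR antagonist reporter screen: MDA-kb2 cells were treated 16 hr with test compounds and 0.5 nM R1881, then live-cell protease activity was measured by fluorescence.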

[11] = biological target: Estrogen receptor (Homo sapiens) (UniProt P03372); assay: qHTS assay to identify small molecule antagonists of the estrogen receptor alpha (ER-alpha) signaling pathway using the BG1 cell line in the presence of 0.1 nM 17-beta-estradiol (AID 1259244); conditions: VM7Luc4E2 (BG1) ERE-luciferase, antagonist mode, 0.1 nM E2, 22 h; series mostly up to 92.4 µM; note: nearly all actives have a fitted effect of over 50% in size
Sequence of Estrogen receptor (Homo sapiens) (P03372 whole entry, looked up): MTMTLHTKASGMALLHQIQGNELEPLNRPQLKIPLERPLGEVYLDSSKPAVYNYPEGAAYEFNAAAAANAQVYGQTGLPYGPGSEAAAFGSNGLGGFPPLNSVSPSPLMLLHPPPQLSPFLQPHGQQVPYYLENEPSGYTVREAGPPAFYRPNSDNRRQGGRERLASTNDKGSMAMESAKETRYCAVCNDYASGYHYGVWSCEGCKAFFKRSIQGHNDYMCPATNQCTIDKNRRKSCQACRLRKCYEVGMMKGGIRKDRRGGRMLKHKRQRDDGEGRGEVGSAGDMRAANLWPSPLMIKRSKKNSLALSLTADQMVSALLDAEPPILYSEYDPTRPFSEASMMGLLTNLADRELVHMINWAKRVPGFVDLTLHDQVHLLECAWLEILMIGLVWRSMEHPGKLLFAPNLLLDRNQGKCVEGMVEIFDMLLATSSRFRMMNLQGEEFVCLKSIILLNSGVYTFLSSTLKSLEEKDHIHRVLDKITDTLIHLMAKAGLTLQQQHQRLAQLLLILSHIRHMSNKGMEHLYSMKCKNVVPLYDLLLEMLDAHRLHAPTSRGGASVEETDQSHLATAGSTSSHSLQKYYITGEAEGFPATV
Method in brief: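 Cells: VM7Luc4E2, endogenous ER-alpha, 4x ERE-luc stable. Pre-culture 5 d, phenol red-free, charcoal-stripped FBS. Plated 24 h, compound + E2 0.1 nM final, 22 h 37C/5% CO2. Readout ONE-Glo luminescence.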

[12] = qHTS assay to identify small molecule HDAC inhibitors (AID 1259364); conditions: HCT-116 HDAC-Glo I/II luminescence, 2 h; series mostly up to 92.4 µM; note: top concentration of the series differs between compounds; nearly all actives have a fitted effect of over 45% in size
Method in brief: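 Luminescence from a cell-permeant luminogenic class I/II HDAC substrate reports endogenous deacetylase activity in intact HCT-116 cells treated with compounds for 2 h.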

[13] = qHTS assay to identify small molecule HDAC inhibitors - cell viability counter screen (AID 1259365); conditions: HCT-116 viability, CellTiter-Glo ATP luminescence, 2 h; series mostly up to 92.4 µM; note: nearly all actives have a fitted effect of over 50% in size
Method in brief: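 Luminescence from CellTiter-Glo, developed 30min at room temperature, reports viability of wild-type HCT-116 cells treated 2hr with compounds at 37 C and 5% CO2 after overnight plating.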

[14] = qHTS assay to identify small molecule agonists of the sonic hedgehog signaling (Shh) pathway - cell viability counter screen (AID 1259366); conditions: NIH/3T3 Gli1-Luc viability, CellTiter-Fluor, 24 h; series mostly up to 92.4 µM; note: nearly all actives have a fitted effect of over 50% in size
Method in brief: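 Cytotoxicity counter screen run in the same wells as the Shh reporter assay. NIH/3T3 cells carrying a Gli1 response element–driven luciferase were treated with DMSO-dissolved compounds for 24hr, and live-cell protease activity was measured with CellTiter-Fluor.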

[15] = qHTS assay to identify small molecule antagonists of the sonic hedgehog signaling (Shh) pathway - cell viability counter screen (AID 1259367); conditions: NIH/3T3 Gli1-Luc viability, CellTiter-Fluor, 24 h; series mostly up to 92.4 µM; note: nearly all actives have a fitted effect of over 55% in size
Method in brief: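 Cells: 3T3 Gli1-Luc, 2,000/well, 4 hr pre-incubation. Compounds in DMSO, then conditioned medium. Incubation 24 hr, 37C, 5% CO2. CellTiter-Fluor at 23 hr, 1 hr, fluorescence.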

[16] = A CellTox Green Cytotoxicity Assay to monitor cytotoxicity in HEK293 cells - 16 hour (AID 1224888); conditions: CellTox Green fluorescence; series mostly up to 76.8 µM; note: nearly all actives have a fitted effect of over 35% in size
Method in brief: as §3

[17] = A CellTox Green Cytotoxicity Assay to monitor cytotoxicity in HepG2 cells - 8 hour (AID 1224890); conditions: CellTox Green fluorescence; series mostly up to 76.8 µM; note: nearly all actives have a fitted effect of over 45% in size
Method in brief: as §2

[18] = biological target: Androgen receptor (Homo sapiens) (UniProt P10275); assay: qHTS assay to identify small molecule antagonists of the androgen receptor (AR) signaling pathway using the MDA cell line in the presence of 0.5 nM R1881 (AID 1259243); conditions: MDA-kb2 MMTV-luciferase, R1881 0.5 nM, 16 h; series mostly up to 92.4 µM; note: nearly all actives have a fitted effect of over 50% in size
Sequence of Androgen receptor (Homo sapiens) (P10275 whole entry, looked up): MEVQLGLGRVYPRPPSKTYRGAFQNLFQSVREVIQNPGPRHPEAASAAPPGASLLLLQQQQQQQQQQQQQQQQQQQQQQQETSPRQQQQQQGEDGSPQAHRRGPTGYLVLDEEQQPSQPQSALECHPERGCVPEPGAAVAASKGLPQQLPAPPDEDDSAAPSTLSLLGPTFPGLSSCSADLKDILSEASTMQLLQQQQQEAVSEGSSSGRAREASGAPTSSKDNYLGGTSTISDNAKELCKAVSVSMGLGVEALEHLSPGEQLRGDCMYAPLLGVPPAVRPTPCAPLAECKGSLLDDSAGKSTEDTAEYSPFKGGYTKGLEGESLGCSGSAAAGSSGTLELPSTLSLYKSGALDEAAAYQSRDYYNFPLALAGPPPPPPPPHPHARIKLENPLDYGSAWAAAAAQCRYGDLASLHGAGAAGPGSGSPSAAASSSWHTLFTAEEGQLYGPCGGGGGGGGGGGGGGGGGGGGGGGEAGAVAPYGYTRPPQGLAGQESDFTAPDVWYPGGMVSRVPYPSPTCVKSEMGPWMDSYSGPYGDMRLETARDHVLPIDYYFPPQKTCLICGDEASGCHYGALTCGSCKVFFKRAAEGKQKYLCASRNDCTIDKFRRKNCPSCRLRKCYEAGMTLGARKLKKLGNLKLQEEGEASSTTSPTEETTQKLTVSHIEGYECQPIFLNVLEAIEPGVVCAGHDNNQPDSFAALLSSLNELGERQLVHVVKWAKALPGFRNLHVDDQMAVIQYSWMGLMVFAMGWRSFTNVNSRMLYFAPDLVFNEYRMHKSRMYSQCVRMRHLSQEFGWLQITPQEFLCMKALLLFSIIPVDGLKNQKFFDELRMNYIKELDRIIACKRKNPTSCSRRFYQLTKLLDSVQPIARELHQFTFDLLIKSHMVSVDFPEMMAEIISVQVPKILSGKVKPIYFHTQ
Method in brief: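 Luciferase luminescence is the read-out: compounds are tested for suppressing 0.5 nM R1881-driven MMTV reporter activity in MDA-kb2 cells after 16 hr at 37C.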

[19] = qHTS assay to identify small molecule phospholipidosis (PLD) inducers (AID 1259344; active = well fitted curve in the direction sought with a large enough effect; an effect the other way counts as inactive or inconclusive); conditions: HepG2 phospholipidosis, LipidTOX Red imaging, 24 h; series mostly up to 38.3 µM
Method in brief: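 Phospholipidosis is scored by imaging LipidTOX-stained pits in HepG2 cells exposed to compound for 24 h at 37 C; pit counts and integrated intensities per well and per cell serve as outputs.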

[20] = A CellTox Green Cytotoxicity Assay to monitor cytotoxicity in HEK293 cells - 32 hour (AID 1224881); conditions: CellTox Green fluorescence; series mostly up to 76.8 µM; note: nearly all actives have a fitted effect of over 40% in size
Method in brief: as §3

Measured: Potency

C=C(Cl)CCl
not listed: [16] | [17] | [18] | [19] | [20]
inactive: all other assays above

COc1cccc([C@@]2(O)CCCC[C@@H]2CN(C)C)c1
not listed: [3] | [13] | [20]
inactive: all other assays above

CN(C)C(=O)Oc1cc(OC(=O)N(C)C)cc(C(O)CNC(C)(C)C)c1 (centres undefined)
not listed: [12] | [17] | [20]
inactive: all other assays above

CC(C)(C)C(=O)C(Cl)Cl
not listed: [2] | [11] | [12] | [18] | [19] | [20]
inactive: all other assays above

CCCOC(=O)c1cncn1C(C)c1ccccc1 (centres undefined)
not listed: [12] | [15] | [17] | [19] | [20]
inactive: all other assays above

O=S1(=O)OCCO1
not listed: [1] | [11] | [19]
inactive: all other assays above

C=CCC1(C(C)CC)C(=O)NC(=O)NC1=O (centres undefined)
not listed: [1] | [18] | [19]
inactive: all other assays above

CCC1(CC)C(=O)C=CNC1=O
not listed: [1] | [12] | [14] | [18]
inactive: all other assays above

C=CCc1cc(OC)c2c(c1)OCO2
not listed: [3] | [11] | [14] | [16] | [18] | [19] | [20]
inactive: all other assays above

C=CC(=O)OCCN(C)C
not listed: [11] | [12] | [18] | [19] | [20]
inactive: all other assays above

N[C@@H]1C[C@H]1c1ccccc1
not listed: [3] | [15] | [16] | [20]
inactive: all other assays above

O=C(Cl)CCl
not listed: [16] | [18] | [19] | [20]
inactive: all other assays above

O=[N+]([O-])CCO
not listed: [2] | [3] | [12] | [18] | [19] | [20]
inactive: all other assays above

CCNc1nc(Cl)nc(NC(C)(C)C)n1
not listed: [1] | [12] | [19]
inactive: all other assays above

O=C(Cl)C(Cl)(Cl)Cl
not listed: [2] | [14] | [18] | [19] | [20]
inactive: all other assays above
